In all, about 33,000 sequences were measured (“E-score (-0.5 to 0.5)”: median about -0.016, highest 2% from about 0.31 on). This is one part of a sample in which the highest values are shown more often than they occur.
target: Cst6 (UniProt P40535); assay: PBM E-score (8-mer binding enrichment) (E-score (-0.5 to 0.5)); higher = stronger / more preferred TF binding; details: protein concentration: 200 nM; construct: GST-DNA-binding domain
In short: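 PURExpress in vitro transcription/translation supplied GST-tagged yeast transcription factors, either full-length or DNA-binding domain. Applied at about 100-200 nM to universal all-10-mer Agilent arrays double-stranded by primer extension, the bound protein was detected with fluorescent anti-GST. E-scores, modified Wilcoxon-Mann-Whitney statistics, were given by the Universal PBM Analysis Suite to ungapped eight-base words pooled with their reverse complements after masliner normalisation.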

Sequence of UniProt P40535 (P40535 whole entry, the tested form may be a part): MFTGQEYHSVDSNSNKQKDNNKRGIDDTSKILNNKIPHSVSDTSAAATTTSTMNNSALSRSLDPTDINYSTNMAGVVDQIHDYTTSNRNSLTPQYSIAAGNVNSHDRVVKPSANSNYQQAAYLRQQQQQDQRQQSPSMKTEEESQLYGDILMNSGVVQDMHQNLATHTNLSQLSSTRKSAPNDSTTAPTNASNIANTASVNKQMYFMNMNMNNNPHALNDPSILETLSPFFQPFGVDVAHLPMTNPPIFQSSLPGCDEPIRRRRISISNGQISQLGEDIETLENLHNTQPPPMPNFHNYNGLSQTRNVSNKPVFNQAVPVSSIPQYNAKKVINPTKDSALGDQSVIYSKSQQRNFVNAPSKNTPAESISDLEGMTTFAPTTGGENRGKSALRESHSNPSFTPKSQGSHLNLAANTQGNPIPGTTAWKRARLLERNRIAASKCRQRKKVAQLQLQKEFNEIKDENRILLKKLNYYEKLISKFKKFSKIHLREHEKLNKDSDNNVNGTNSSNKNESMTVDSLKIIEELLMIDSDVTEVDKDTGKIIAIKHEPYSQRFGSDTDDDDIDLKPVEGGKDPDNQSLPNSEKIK

Sequence | PBM E-score
AGGTCCAT | -0.0689
ACGGCACC | 0.391
AGTGGAGC | -0.165
AGTGACAT | 0.459
TTAAATAA | 0.18
ACCTCAGT | 0.013
ACATCACC | 0.417
AGCTAAGC | -0.156
AGGTCACG | 0.0374
AAAATAAC | 0.178
GCGTGACA | 0.255
CAGAGGAG | -0.0824
GCACTGTA | -0.00858
TATGACAA | 0.25
AGGCTCGA | 0.0255
TCAATCGA | 0.249
GGTAATAC | 0.111
CGCGCGGC | 0.378
ACATCGGC | -0.0191
AATCCAAT | 0.139
ATCATTGC | 0.188
AGGCCGTA | 0.0502
GTGATGCA | 0.383
CCCAGGGA | -0.37
ACGAGTTA | 0.0712

Sequence | PBM E-score
ACGTTATG | 0.333
AGAAAGCT | 0.0476
AGGCGCCG | 0.325
TAGCCCGA | -0.177
ATCACTCA | 0.138
AGAATGAA | 0.207
AGTAATAA | 0.302
CAAACCAG | -0.0964
AGCCTTAT | -0.0913
CACTTACG | 0.351
CTTCGTAC | -0.193
CATACGGA | 0.049
ACATCAAG | 0.207
AATTACGA | 0.286
ATAGCTGA | -0.204
CAATAAAA | 0.165
CAAACCTG | 0.0584
AGTATTTA | 0.171
TAATAAAA | 0.316
AAGACGCC | -0.00396
ATTCCGCG | 0.129
GATGACAC | 0.286
CATGATGA | 0.342
ATGATTAG | 0.158
ATTATGAG | 0.22

Sequence | PBM E-score
TAGCAGAA | 0.107
GGATGACA | 0.287
CGCACGGC | 0.375
ACCTTCAA | -0.00754
ATAATCAT | 0.344
TAATTACA | 0.277
TAATGTCA | 0.356
ATATTACA | 0.248
CTTAATGC | 0.142
CGTATGGC | 0.23
ACAATGAT | 0.269
CAACCACC | -0.251
ATACGTAC | 0.198
CATAAGAA | 0.342
CCGTCACA | 0.139
ACACACAC | 0.0991
CCGTCATA | 0.363
GGCGTAAC | -0.0656
GGTCATGA | 0.239
TATGACCA | 0.202
CATCATTC | 0.223
ATAACGAA | 0.217
ATCGTCAC | 0.401
CCCAGGGC | -0.337
CCATTGCC | 0.0353

Sequence | PBM E-score
CATCACTA | 0.353
AGCATCAC | 0.0541
ACGGCGCA | 0.349
GTGACGAA | 0.454
GTACGGCA | 0.249
TGAGGTAA | 0.414
CATTGAGG | -0.0774
AAACAGGA | 0.0722
GGGTGACA | 0.243
GTTTGGTA | 0.213
AGACAAAT | 0.159
CAATGCGA | 0.136
ATGTCACG | 0.396
AAGGGAAT | 0.112
AATCACCA | 0.169
ATCATAAA | 0.195
AATGCCGT | 0.418
CACGCGGC | 0.279
AGGATCAG | -0.266
AGCGGCAC | 0.123
AATGTCAG | -0.00168
AAATGACA | 0.298
AAAGCGGC | 0.151
AATTATCA | 0.356
AAACTCAC | 0.0463

Sequence | PBM E-score
AATCATGC | 0.0631
GATGATCA | 0.171
CAAAGCGA | -0.0448
CTGTAATA | 0.108
AGTGCAGC | -0.108
CCATTACA | 0.225
CTCACCAC | -0.0767
CGCGCGGA | 0.131
ACGAAACT | 0.0946
TCCGTAAA | -0.0237
TTTAAAAA | 0.0985
ACATGTCA | 0.275
GGCGTCAA | 0.263
GAGATCGA | 0.0615
GAGATTAC | 0.312
GATTGCGC | 0.0307
CCGCGCGA | 0.255
CCAAGCCG | -0.182
ACCCGACT | -0.16
AACGTCCT | -0.0138
AGATGATC | 0.0705
AAAGATAG | -0.026
AGCCACAG | -0.232
TACCGACA | 0.075
TAGCGAGA | -0.0782

Sequence | PBM E-score
ATAAGTAA | 0.164
CCTGCTTA | -0.0696
CCACCGAC | -0.163
CGCACGGA | 0.154
ACTACGTG | -0.0819
GACATCCC | -0.0212
CAGGCGTC | -0.00038
GGTCAACC | -0.0743
CTGACGTC | 0.482
CAGACCTA | -0.00947
ACCGGTGC | -0.105
ACGGCGTC | 0.347
AAGACGTA | 0.215
GCCATCAA | -0.169
GTCATAAA | 0.331
GGACAAAA | 0.106
GTGTCATA | 0.249
CGGCGCCC | 0.143
ATTAGGTA | 0.261
GAAATAAC | 0.148
AATGAGCG | 0.139
CCTCGTCG | -0.0925
GTGACCTA | 0.192
ACTGTGGG | -0.0161
AGAACCGA | -0.127

Sequence | PBM E-score
GCGCAGCC | -0.38
CTGTCACA | 0.0581
AGTCAACG | -0.102
GCACCAGC | -0.176
ACGCCACG | 0.0785
CAACGTCC | -0.263
CGTCATAA | 0.476
AGACGCCA | -0.108
GCTCAATA | 0.0653
ACGCGGCG | 0.363
GACGTCCC | 0.016
AATCATGA | 0.338
GACGTTAA | 0.32
GAGATGTA | 0.0936
ACAATTAC | 0.249
AAACGCCG | 0.36
ATGCATTA | 0.255
CAAGGATC | -0.012
CGGCCGCC | -0.0119
CCGGCTCG | -0.128
GCGCGTCA | 0.381
ATGACGAC | 0.431
